In PubChem BioAssay AID1159580 (chemical genetic matrix, 2015):
Several values for one entry are separate records, joined by “and”; a condition that tells them apart may be missing. Equal entries are not always repeated. About 2,000 (36%) of roughly 5,500 compounds were called active. About 18% were inconclusive and are not listed. Cut-off read from the data, not from the text of the source: active = normalized growth mostly below about 0.91 (no sharp cut-off); inconclusive = no clear call, values can overlap the other calls; inactive = mostly above about 0.92. This is one part of the list.

Test: chemical genetic growth profiling, strain panel (AID 1159580);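 note: tested at 20 µM; growth read once vehicle control cultures reached saturation at 30 °C; 1 = growth at the plate median or of vehicle wells; lower values mean less growth of the strain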
Settings: growth OD

Measured: normalized growth

COCCc1ccc(OCC(O)CNC(C)C)cc1 (stereo unspecified)
inactive: S. cerevisiae deletion strains, locus YJR075W, strain HOC1, stronger effect = lower value 1.01 | S. cerevisiae deletion strains, locus YKL009W, strain mrt4, stronger effect = lower value 1 | S. cerevisiae deletion strains, locus YKL068W, stronger effect = lower value 1.01 | S. cerevisiae deletion strains, locus YKL085W, strain MDH1 (second series), stronger effect = lower value 0.998 | S. cerevisiae deletion strains, locus YKL085W, strain MDH1, stronger effect = lower value 0.998 | S. cerevisiae deletion strains, locus YKL160W, strain elf1, stronger effect = lower value 0.98 | S. cerevisiae deletion strains, locus YKL190W, strain CNB1, stronger effect = lower value 1.01 | S. cerevisiae deletion strains, locus YKR001C, strain vps1, stronger effect = lower value 0.999 | S. cerevisiae deletion strains, locus YKR026C, strain gcn3, stronger effect = lower value 1 | S. cerevisiae deletion strains, locus YKR091W, strain srl3, stronger effect = lower value 0.988 | S. cerevisiae deletion strains, locus YLL001W, strain dnm1, stronger effect = lower value 0.935 | S. cerevisiae deletion strains, locus YLL026W, stronger effect = lower value 0.99 | S. cerevisiae deletion strains, locus YLL041C, strain sdh2, stronger effect = lower value 1 | S. cerevisiae deletion strains, locus YLR027C, strain aat2, stronger effect = lower value 1.02 | S. cerevisiae deletion strains, locus YLR039C, strain RIC1, stronger effect = lower value 0.989 | S. cerevisiae deletion strains, locus YLR058C, strain SHM2, stronger effect = lower value 1.01 | S. cerevisiae deletion strains, locus YLR102C, strain apc9, stronger effect = lower value 1.01 | S. cerevisiae deletion strains, locus YLR113W, strain HOG1, stronger effect = lower value 1.03 | S. cerevisiae deletion strains, locus YLR221C, strain rsa3, stronger effect = lower value 0.955 | S. cerevisiae deletion strains, locus YLR258W, strain gsy2, stronger effect = lower value 1.01 | S. cerevisiae deletion strains, locus YLR262C, strain YPT6 (second series), stronger effect = lower value 1 | S. cerevisiae deletion strains, locus YLR262C, strain YPT6, stronger effect = lower value 1 | S. cerevisiae deletion strains, locus YLR268W, strain sec22, stronger effect = lower value 1.08 | S. cerevisiae deletion strains, locus YLR320W, strain mms22, stronger effect = lower value 0.977 | S. cerevisiae deletion strains, locus YLR330W, strain CHS5, stronger effect = lower value 1.01 | S. cerevisiae deletion strains, locus YLR342W, strain FKS1 (second series), stronger effect = lower value 1.01 | S. cerevisiae deletion strains, locus YLR342W, strain FKS1, stronger effect = lower value 0.993 | S. cerevisiae deletion strains, locus YLR357W, strain rsc2, stronger effect = lower value 0.973 | S. cerevisiae deletion strains, locus YLR370C, strain arc18, stronger effect = lower value 0.99 | S. cerevisiae deletion strains, locus YLR371W, strain rom2, stronger effect = lower value 1.01 | S. cerevisiae deletion strains, locus YLR384C, strain iki3, stronger effect = lower value 0.991 | S. cerevisiae deletion strains, locus YLR418C, strain cdc73, stronger effect = lower value 0.986 | S. cerevisiae deletion strains, locus YML016C, strain PPZ1, stronger effect = lower value 1.01 | S. cerevisiae deletion strains, locus YML032C, strain rad52, stronger effect = lower value 1.03 | S. cerevisiae deletion strains, locus YML120C, strain ndi1, stronger effect = lower value 0.942 | S. cerevisiae deletion strains, locus YML124C, strain tub3, stronger effect = lower value 1.01 | S. cerevisiae deletion strains, locus YMR058W, strain fet3, stronger effect = lower value 0.989 | S. cerevisiae deletion strains, locus YMR078C, strain ctf18, stronger effect = lower value 1.01 | S. cerevisiae deletion strains, locus YMR125W, strain sto1, stronger effect = lower value 0.97 | S. cerevisiae deletion strains, locus YMR129W, stronger effect = lower value 0.996 | S. cerevisiae deletion strains, locus YMR205C, strain PFK2, stronger effect = lower value 0.962 | S. cerevisiae deletion strains, locus YMR223W, strain ubp8, stronger effect = lower value 0.995 | S. cerevisiae deletion strains, locus YMR231W, strain pep5, stronger effect = lower value 0.997 | S. cerevisiae deletion strains, locus YMR263W, strain SAP30, stronger effect = lower value 1.02 | S. cerevisiae deletion strains, locus YMR307W, strain GAS1, stronger effect = lower value 1.02 | S. cerevisiae deletion strains, locus YNL067W, strain RPL9B, stronger effect = lower value 1.02 | S. cerevisiae deletion strains, locus YNL071W, strain lat1, stronger effect = lower value 0.989 | S. cerevisiae deletion strains, locus YNL128W, strain TEP1, stronger effect = lower value 1.01 | S. cerevisiae deletion strains, locus YNL153C, strain GIM3, stronger effect = lower value 1.02 | S. cerevisiae deletion strains, locus YNL175C, strain NOP13, stronger effect = lower value 1.01 | S. cerevisiae deletion strains, locus YNL183C, strain NPR1, stronger effect = lower value 1 | S. cerevisiae deletion strains, locus YNL197C, strain WHI3, stronger effect = lower value 0.984 | S. cerevisiae deletion strains, locus YNL209W, strain ssb2, stronger effect = lower value 0.987 | S. cerevisiae deletion strains, locus YNL224C, strain SQS1, stronger effect = lower value 0.988 | S. cerevisiae deletion strains, locus YNL233W, strain BNI4, stronger effect = lower value 1.01 | S. cerevisiae deletion strains, locus YNL248C, strain rpa49, stronger effect = lower value 0.992 | S. cerevisiae deletion strains, locus YNL250W, strain rad50, stronger effect = lower value 1.01 | S. cerevisiae deletion strains, locus YNL271C, strain bni1, stronger effect = lower value 1.01 | S. cerevisiae deletion strains, locus YNL298W, strain CLA4, stronger effect = lower value 1.02 | S. cerevisiae deletion strains, locus YNL307C, strain MCK1, stronger effect = lower value 1.02 | S. cerevisiae deletion strains, locus YNL322C, strain KRE1 (second series), stronger effect = lower value 0.98 | S. cerevisiae deletion strains, locus YNL322C, strain KRE1, stronger effect = lower value 1 and 0.99 | S. cerevisiae deletion strains, locus YNR049C, strain mso1, stronger effect = lower value 0.978 | S. cerevisiae deletion strains, locus YNR052C, strain pop2, stronger effect = lower value 1.01 | S. cerevisiae deletion strains, locus YOL006C, strain TOP1, stronger effect = lower value 1.07 | S. cerevisiae deletion strains, locus YOL012C, strain htz1 0.79 | S. cerevisiae deletion strains, locus YOL147C, strain pex11, stronger effect = lower value 1.01 | S. cerevisiae deletion strains, locus YOR001W, strain rrp6, stronger effect = lower value 1.03 | S. cerevisiae deletion strains, locus YOR061W, strain CKA2, stronger effect = lower value 1.01 | S. cerevisiae deletion strains, locus YOR069W, strain VPS5, stronger effect = lower value 1.01 | S. cerevisiae deletion strains, locus YOR070C, strain gyp1, stronger effect = lower value 0.995 | S. cerevisiae deletion strains, locus YOR080W, strain dia2, stronger effect = lower value 0.985 | S. cerevisiae deletion strains, locus YOR083W, strain WHI5 (second series), stronger effect = lower value 0.999 | S. cerevisiae deletion strains, locus YOR083W, strain WHI5, stronger effect = lower value 0.981 | S. cerevisiae deletion strains, locus YOR106W, strain vam3, stronger effect = lower value 0.957 | S. cerevisiae deletion strains, locus YOR136W, strain idh2, stronger effect = lower value 1.01 | S. cerevisiae deletion strains, locus YOR144C, strain elg1, stronger effect = lower value 1.01 | S. cerevisiae deletion strains, locus YOR184W, strain ser1, stronger effect = lower value 1.02 | S. cerevisiae deletion strains, locus YOR231W, strain MKK1, stronger effect = lower value 1.03 | S. cerevisiae deletion strains, locus YOR265W, strain rbl2, stronger effect = lower value 0.995 | S. cerevisiae deletion strains, locus YOR270C, strain vph1, stronger effect = lower value 0.975 | S. cerevisiae deletion strains, locus YOR290C, strain snf2, stronger effect = lower value 0.91 | S. cerevisiae deletion strains, locus YOR316C, strain cot1, stronger effect = lower value 1.01 | S. cerevisiae deletion strains, locus YPL051W, strain arl3, stronger effect = lower value 1 | S. cerevisiae deletion strains, locus YPL055C, strain LGE1, stronger effect = lower value 0.989 and 1.01 | S. cerevisiae deletion strains, locus YPL078C, strain atp4, stronger effect = lower value 0.978 | S. cerevisiae deletion strains, locus YPL106C, strain sse1, stronger effect = lower value 0.971 | S. cerevisiae deletion strains, locus YPL240C, strain hsp82, stronger effect = lower value 0.992 | S. cerevisiae deletion strains, locus YPL241C, strain CIN2, stronger effect = lower value 1 and 0.974 | S. cerevisiae deletion strains, locus YPL256C, strain CLN2, stronger effect = lower value 1.1 | S. cerevisiae deletion strains, locus YPR119W, strain clb2, stronger effect = lower value 1.02 | S. cerevisiae deletion strains, locus YPR141C, strain kar3, stronger effect = lower value 1.02 | S. cerevisiae deletion strains, locus YPR163C, strain tif3, stronger effect = lower value 1.02 | S. cerevisiae deletion strains, locus YPR167C, strain met16, stronger effect = lower value 1.01 | S. cerevisiae deletion strains, strain wtn01, stronger effect = lower value 1.05 | S. cerevisiae strains, strain wild type, stronger effect = lower value 1.01
